This is part of a sample that, as a whole, favours compounds with a hit. Of some 83,000 tested, about 20% had one in any assay.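 Values shown are percent growth following 48 h exposure of cells in 96-well plates to a single concentration of compound; below 10 was considered active.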 Unmarked numbers belong to inactive results. The source made the active and inactive calls.
Test system: NCI-H23 lung
Experiment: NCI-60 one-dose screen, 48 h (100 = growth as untreated, 0 = no growth, -100 = all killed)
Details: 10 µM unless noted
Protocol: Growth inhibition of the NCI-H23 human Non-Small Cell Lung tumor cell line is measured as a screen for anti-cancer activity. Cells are grown in 96 well plates and exposed to the test compound for 48 hours. Compounds are tested at a single concentration, which is 10^-5 M for most compounds. The reported endpoint is percent growth (GI% or GIPRCNT), where numbers from 0 - 100% represent growth inhibition, and numbers from -100% - 0 represent cell death. For example, a value of 40 represents 60% growth inhibition. A value of 0 means no net growth occurred over the course of the experiment. A value of -40 indicates 40% of cells at the beginning of the experiment died by the end of the experiment. A value of -100 means all cells are dead at the end of the experiment.
NCI-60 Human Tumor Cell Lines Screen was performed using the standard one-dose NCI protocol, which is described in more detail at https://dtp.cancer.gov/discovery_development/nci-60/default.htm.
Compounds with GIPRCNT values below 10 were considered active. Activity score was based on GIPRCNT using the following formula: […]
Score is 0 for GIPRCNT values of 100 or above, 50 for GIPRCNT values of 0, and 100 for GIPRCNT values of -100.

Point of comparison: `COc1cc(C(=O)/C=C/c2cc(-c3ccc4c(c3)OCO4)n[nH]2)cc(OC)c1OC`, growth 24.5%. Against it:
- COC(=O)CNc1nc(N(C)O)nc(N(C)O)n1 — higher, 48.7%
- O=c1c2sc3ncc(Br)cc3c2ncn1-c1cccc(Cl)c1 — higher, 87.4%
- COc1cccc(-c2nn(-c3ccccc3)cc2-c2ccnc(NCCNS(=O)(=O)c3cccc(F)c3)c2)c1 — higher, 38.4%
- O=C1c2cccc3cccc(c23)C(=O)N1CC#Cc1ccc2c3c(cccc13)C(=O)N(CCO)C2=O — higher, 81%
- Cn1cc(-c2nc(-c3c[nH]c4ncccc34)cs2)c2cc(Cl)ccc21 — higher, 69.5%
- Cn1cccc1/C=C1/SC(=S)N(CCc2ccc(O)cc2)C1=O — higher, 79.5%
- CCc1cccc(CC)c1NC(=O)c1sc2nc3c(cc2c1N)CCCC3 — higher, 87%
- CC(Cc1ccco1)C(=O)NC(N)=O (stereo not given) — higher, 97.4%
- Cc1cc(N2CCCCC2)nc(N(CCCNc2ccnc3cc(Cl)ccc23)Cc2ccco2)n1 — lower, 21.4%
- CSc1ccc(N(C)c2nc(C)nc3c2CCC3)cc1 — lower, 16.7%
- COc1cc(-c2cc(-c3nc4cc(Cl)c(Cl)cc4[nH]3)[nH]n2)cc(OC)c1OC — higher, 75.3%
- Cn1cc(-c2csc(-c3cn(CCN)c4ccccc34)n2)c2cccnc21 — higher, 59.3%
- Cn1cc(-c2nc(-c3c[nH]c4ncccc34)cs2)c2cc(F)ccc21 — higher, 40.8%
- N#C/C(=C\c1ccc(-c2cccc(C(F)(F)F)c2)o1)c1nc(-c2ccco2)cs1 — higher, 91.8%
- Cn1cc(-c2nc(-c3c[nH]c4ncccc34)cs2)c2cc(Br)ccc21 — higher, 93.5%
- COc1cc(OC)c2c(c1)c1nc3cc(C)c(C)cc3nc1n2CCN(C)C — higher, 91.3%
- C=C(C)[C@@H]1CC[C@]2(C)[C@H](CC[C@@H]3[C@H]4[C@H]5OC[C@@]4(CCC5(C)C)CC[C@]32C)[C@@]1(C)CCCN — higher, 83.3%
- CC(=O)c1c(C)[nH]c(-c2nc3ccc(N4CCN(C)CC4)cc3[nH]2)c1-c1ccc(OCC2CCOCC2)cc1 — higher, 36.6%
- Nc1c2c(nc3ccc(Cl)cc13)CC(c1ccccc1)CC2=O (stereo not given) — higher, 58.6%
- CN(C)c1ccc(C(=O)c2ccc(N(C)C)c(N)c2)cc1N — higher, 40%
- N#C/C(=C\c1ccc(-c2ccc(Br)cc2)o1)c1nc(-c2cccs2)cs1 — higher, 91.3%
- O=C1c2ccccc2NC(c2cn(-c3ccccc3)nc2-c2cccs2)N1Cc1ccccc1 (stereo not given) — higher, 74%
- O=c1c(CNc2ccc(S(=O)(=O)Nc3ncccn3)cc2)coc2ccccc12 — higher, 102%
- Nc1ccc(Br)cn1 — higher, 104%
- CC(=O)OCCCCCCn1c2ccccc2c2c3c(c4c5ccccc5n(C)c4c21)C(=O)N(O)C3=O — higher, 68%
- CN(C)c1ccc(N=C2C=CC(=O)C=C2)cc1 — higher, 84.5%
- CN1CCN(CC#CCn2c3c(c4ccccc42)C[C@]2(C)[C@H]4CC[C@@H]5[C@H]6[C@H]7OC(=O)[C@@]6(CCC7(C)C)CC[C@@]5(C)[C@]4(C)CC[C@H]2C3(C)C)CC1 — higher, 92.7%
- O=C(NC(Cc1cn(Cc2ccccc2)cn1)C(=O)O)OCC1c2ccccc2-c2ccccc21 (stereo not given) — higher, 98.7%
- C/C(=N\Nc1ccc2ccccc2n1)c1ccccn1 — lower, 23.3%
- C=C1C(=O)O[C@H]2[C@H]1CC/C(COC(=O)N[C@H](Cc1c[nH]c3ccccc13)C(=O)OC)=C\CC[C@@]1(C)O[C@@H]21 — higher, 68.8%
- COc1ccc2[nH]cc(-c3nc(-c4c[nH]c5ncccc45)cs3)c2c1 — higher, 48.3%
- Cc1c(C)c2c(c(C)c1NC(=O)CCCCCCC(=O)O)CCC(C)(CCCC(C)CCCC(C)CCCC(C)C)O2 (stereo not given) — higher, 85.7%
- COc1ccc(-c2nc3ncccn3c2-c2nc3ccc(Br)cc3[nH]2)cc1 — higher, 98.4%
- CC1(C)CC[C@]2(C(=O)NCCNCCN)CC[C@]3(C)C(=CC[C@@H]4[C@@]5(C)CCC(=O)C(C)(C)[C@@H]5CC[C@]43C)[C@@H]2C1 — higher, 93.3%

`N=C(N)N=Nc1ccc(O)cc1` was tested, and the growth was 68% [100 µM].

With `COC(=O)[C@]12CC[C@@H](C)[C@H](C)[C@@H]1C1=CC[C@@H]3[C@@](C)(CC#N)C4=C(C[C@@]3(C)[C@]1(C)CC2)OC[C@]4(C)C=O` the growth was -10.1% (active).
In the case of `COc1ccc2c3c(c4ccccc4cc13)C(=O)N(CCN(C)CCN)C2=O`, the growth is reported as -71.4% (active).
In the case of `O=C1c2cc3c(cc2-c2c1c1ccc(Cl)cc1c(=O)n2C[C@H](O)[C@@H](O)[C@H](O)CO)OCO3`, the growth is reported as -18% (active).
With `COC(=O)[C@]12CC[C@@H](C)[C@H](C)[C@@H]1C1=CC[C@@H]3[C@@]4(C)C[C@@H](O)[C@H](O)[C@@](C)(CO)C4=CC[C@@]3(C)[C@]1(C)CC2` the growth was -57.8% (active).
